Reference: the supplement of paper PMC3414501
Counter-ions that a name gives are not always drawn. A number with no mark means an inactive call.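 Rule for the calls: active = score above 5; some higher scores were not called.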

Test system: S. cerevisiae SK1 pCDA2-eGFP (USY613), sporulating
Test: CDA2-GFP sporulation assay sensitivity score (z-score vs DMSO controls); higher = stronger inhibition of sporulation, active = hit call of the paper

| Compound | CDA2-GFP sporulation assay sensitivity score |
| --- | --- |
| Cc1ccnc2c1NC(=O)c1cccnc1N2C1CC1 [Viramune] (stock concentration (mM, diluted 1:100): 10) | -3.55 |
| CN1C(=O)CC[C@H]1c1cccnc1 [Cotinine] (stock concentration (mM, diluted 1:100): 10) | -0.11 |
| COC(=O)C1=C(C)NC(C)=C(C(=O)OC(C)C)C1c1cccc2nonc12 (stereo unspecified) [Isradipine] (stock concentration (mM, diluted 1:100): 9.9) | 1.45 |
| C[C@@H]1C[C@H]2[C@@H]3CCC4=CC(=O)C=C[C@]4(C)[C@@]3(F)[C@@H](O)C[C@]2(C)[C@H]1C(=O)CO [Desoximetasone] (stock concentration (mM, diluted 1:100): 10) | 0.62 |
| CN1[C@@H](CC(=O)c2ccccc2)CCC[C@H]1C[C@H](O)c1ccccc1 [Lobeline hydrochloride] (stock concentration (mM, diluted 1:100): 10) | 2.99 |
| C[N+]1(C)CCC(OC(=O)C(O)(c2ccccc2)C2CCCC2)C1 (stereo unspecified) [Glycopyrrolate] (stock concentration (mM, diluted 1:100): 10) | 1.55 |
| O=C(O)C[C@H](O)C[C@H](O)/C=C/c1c(C2CC2)nc2ccccc2c1-c1ccc(F)cc1 [Livalo] (stock concentration (mM, diluted 1:100): 5) | 0.3 |
| CCOC(=O)C1=C(C)NC(C)=C(C(=O)OCC)C1c1ccccc1/C=C/C(=O)OC(C)(C)C [Lacidipine] (stock concentration (mM, diluted 1:100): 10) | 6.44 |
| COc1cc(CNC(=O)CCCC/C=C/C(C)C)ccc1O [Capsaicin] (stock concentration (mM, diluted 1:100): 10) | -1.12 |
| COc1ccccc1N1CCN(CC(O)COc2cccc3ccccc23)CC1 (stereo unspecified) [Naftopidil] (stock concentration (mM, diluted 1:100): 10) | 9.59 (active) |
| O=c1c(O[C@@H]2O[C@H](CO)[C@H](O)[C@H](O)[C@H]2O)c(-c2ccc(O)c(O)c2)oc2cc(O)cc(O)c12 [Hyperoside] (stock concentration (mM, diluted 1:100): 8.8) | 0.06 |
| C[C@]12C=CC(=O)C=C1CC[C@@H]1[C@@H]2[C@@H](O)C[C@@]2(C)[C@H]1CC[C@]2(O)C(=O)COC(=O)CCC(=O)O (stock concentration (mM, diluted 1:100): 10) | -0.32 |
| O=C1c2c(O)cc(O)cc2OC(c2ccc(O)c(O)c2)C1O (stereo unspecified) [Taxifolin] (stock concentration (mM, diluted 1:100): 10.1) | -0.02 |
| O=C1C(c2c(O)[nH]c3ccccc23)=Nc2ccccc21 [Indarubicin] (stock concentration (mM, diluted 1:100): 10) | 9.61 |
| O=[N+]([O-])c1cccc2cn[nH]c12 [7-Nitroindazole] (stock concentration (mM, diluted 1:100): 10) | 2.93 |
| CC(N/C(=N\C#N)Nc1ccncc1)C(C)(C)C (stereo unspecified) [Pinacidil monohydrate] (stock concentration (mM, diluted 1:100): 10) | 1.62 |
| O=C1c2cccc3c2[C@H](CCC3)CN1[C@@H]1CN2CCC1CC2 [Palonosetron hydrochloride] (stock concentration (mM, diluted 1:100): 10) | 8.71 |
| CN(C)CCC(c1ccc(Cl)cc1)c1ccccn1 (stereo unspecified) [Chlorpheniramine] (stock concentration (mM, diluted 1:100): 10) | -1.3 |

| Compound | CDA2-GFP sporulation assay sensitivity score |
| --- | --- |
| O=C(c1ccccc1)c1ccc2n1CCC2C(=O)O (stereo unspecified) [Toradol] (stock concentration (mM, diluted 1:100): 6.8) | -1.05 |
| CC(=O)[C@]1(O)Cc2c(O)c3c(c(O)c2[C@@H](O[C@H]2C[C@H](N)[C@H](O)[C@H](C)O2)C1)C(=O)c1ccccc1C3=O [Idarubicin hydrochloride] (stock concentration (mM, diluted 1:100): 9.3) | -0.06 |
| CCN1CCN(c2cc3c(cc2F)c(=O)c(C(=O)O)cn3C2CC2)CC1 [Enrofloxacin] (stock concentration (mM, diluted 1:100): 10) | 2.66 |
| C[C@]12C[C@H](O)[C@H]3[C@@H](CCC4=CC(=O)CC[C@@]43C)[C@@H]1CC[C@@H]2C(=O)CO [Corticosterone] (stock concentration (mM, diluted 1:100): 10) | 3.57 |
| Cc1cccc(C)c1NC(=O)C1CCCCN1C (stereo unspecified) [Mepivacaine hydrochloride] (stock concentration (mM, diluted 1:100): 10) | 1.82 |
| CC(C)(C)NC(=O)[C@@H]1C[C@@H]2CCCC[C@@H]2CN1C[C@@H](O)[C@H](Cc1ccccc1)NC(=O)[C@H](CC(N)=O)NC(=O)c1ccc2ccccc2n1 [Saquinavir mesylate] (stock concentration (mM, diluted 1:100): 8.8) | -0.34 |
| Cc1cc2c(s1)Nc1ccccc1N=C2N1CCN(C)CC1 [Olanzapine] (stock concentration (mM, diluted 1:100): 9.9) | 2.56 |
| CC(=O)CCCCn1c(=O)c2c(ncn2C)n(C)c1=O [Pentoxifylline] (stock concentration (mM, diluted 1:100): 10) | 0.09 |
| CN1CC(=O)N2[C@H](c3ccc4c(c3)OCO4)c3[nH]c4ccccc4c3C[C@@H]2C1=O [Tadalafil] (stock concentration (mM, diluted 1:100): 10) | -4.01 |
| COC(=O)CCc1ccc(OCC(O)CNC(C)C)cc1 (stereo unspecified) [Esmolol hydrochloride] (stock concentration (mM, diluted 1:100): 9) | 0.86 |
| Nc1nc2ccc(Cl)cc2c2nc(-c3ccco3)nn12 (stock concentration (mM, diluted 1:100): 10) | -3.14 |
| CCC1=C(C)CN(C(=O)NCCc2ccc(S(=O)(=O)NC(=O)N[C@H]3CC[C@H](C)CC3)cc2)C1=O [Glimepiride] (stock concentration (mM, diluted 1:100): 7.7) | 0.5 |
| CC(C(=O)O)c1ccc(-c2ccccc2)c(F)c1 (stereo unspecified) [Flurbiprofen] (stock concentration (mM, diluted 1:100): 11.4) | -0.22 |
| COc1cc(OC)c(C(=O)CCCN2CCCC2)c(OC)c1 [Buflomedil hydrochloride] (stock concentration (mM, diluted 1:100): 8.9) | -0.24 |
| Oc1ccc(C2CNCCc3c2cc(O)c(O)c3Cl)cc1 (stereo unspecified) [Fenoldopam mesylate] (stock concentration (mM, diluted 1:100): 7.7) | -0.81 |
| C=CC1=C(C(=O)O)N2C(=O)[C@@H](NC(=O)/C(=N\OCC(=O)O)c3csc(N)n3)[C@H]2SC1 [Cefixime trihydrate] (stock concentration (mM, diluted 1:100): 10) | 2.05 |
| O=C(O)/C=C/c1ccc(Cn2ccnc2)cc1 [Ozagrel hydrochloride] (stock concentration (mM, diluted 1:100): 8.6) | 0.27 |
| O=C1CCc2ccc(OCCCCN3CCN(c4cccc(Cl)c4Cl)CC3)cc2N1 [Aripiprazole] (stock concentration (mM, diluted 1:100): 10) | -0.09 |
